Assay results reported in PubChem BioAssay (NCATS).
“And” between values parts separate entries of the source, which are not always exact repeats. Equal entries are not always repeated. Records with an inconclusive call do not appear. The source made the active and inactive calls. Unless noted, calls come from the whole dose curve; as a rule, active = well fitted curve in the direction sought with a large enough effect; inconclusive = small, poorly fitted or top-dose-only effect, or another doubt; inactive = no such curve, though single readings can be large; an effect the other way counts as inactive or inconclusive.

How the values were obtained:
[1] = HEK-293 Cancer Cell Toxicity qHTS against the NCATS CANVASS Library (AID 1347355); note: nearly all actives have a fitted effect of over 65% in size; note: potency is the fitted concentration of half-maximal effect; for outcome: series mostly up to about 46 µM
In short: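 1000 cells/well, 4 h pre-incubation 37 °C/5% CO2; 11-pnt titration; 72 h; CellTiter-Glo 15 min RT, luminescence.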

[2] = SDT Cancer Cell Toxicity qHTS against the NCATS CANVASS Library (AID 1347365); note: nearly all actives have a fitted effect of over 60% in size; note: potency is the fitted concentration of half-maximal effect
In short: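 Luminescent ATP read-out (CellTiterGlo) after 72 hr compound exposure of dog glioma SDT cells, 500 per well. Eleven-point titrations; bortezomib titration run alongside as control.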

[3] = G06 Cancer Cell Toxicity qHTS against the NCATS CANVASS Library (AID 1347368); note: nearly all actives have a fitted effect of over 60% in size; note: potency is the fitted concentration of half-maximal effect
In short: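 ATP luminescence (CellTiterGlo) readout of cytotoxicity. Canine G06 glioma cells, 500/well, 72 hr incubation at 37C with compounds; bortezomib titration served as control.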

[4] = qHTS for Hypoxia signaling pathway (HIF-1) antagonists against the NCATS CANVASS Library (AID 1347374); note: nearly all actives have a fitted effect of over 60% in size; note: potency is the fitted concentration of half-maximal effect
In short: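 Beta-lactamase reporter under HRE control in ME-180 cells; CoCl2 stimulus (60 uM solution as added), compounds 11-pt qHTS, 17 h 37C. CCF4 dye 2 h RT, 460/530 nm emission. CellTiter-Glo viability in same wells.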

[5] = DH5-alpha competent E. coli microbial cell viability qHTS against the NCATS CANVASS Library (AID 1347377); conditions: outcome: dose series up to 46.1 µM
In short: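 Luminescent ATP read-out (BacTiter-Glo, 20 min RT) after overnight 37C culture of DH5-alpha E. coli with compounds; daunomycin control at 0.2 nM–9.2 uM final.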

[6] = qHTS for Activators of p53 Stress Response Pathway screened against the NCATS CANVASS Library (AID 1347388)
In short: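 p53RE-bla HCT-116 cells (4000/well) were plated 5 h at 37C, exposed to compounds for 16 h at 37C over an 11-point concentration series, then loaded with CCF4 for 2 h at room temperature; 460/530 nm emission ratio read.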

[7] = qHTS for activators of Nrf2/ARE signaling pathway screened against the NCATS CANVASS Library (AID 1347391); note: nearly all actives have a fitted effect of over 60% in size; note: potency is the fitted concentration of half-maximal effect
In short: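 HepG2 ARE-bla; cpd 11-pt qHTS, 16 h 37C/5% CO2; CCF4 substrate 2 h RT; read ex 405 / em 460 + 530 nm. Viability by CellTiter-Glo luminescence, 30 min RT.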

[8] = qHTS for inhibitors of Wild type Zika virus screened against the NCATS CANVASS Library (AID 1347396); note: potency is the fitted concentration of half-maximal effect
In short: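 Vero 766 (African green monkey) cells, 1000 per well, attached overnight, then compounds were added in an 11-point series before wild-type Zika virus infection. After 72 h at 37C, cell viability was read as CellTiter Glo luminescence.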

[9] = molecular target: Guanine nucleotide-binding protein G(i) subunit alpha-1 (Homo sapiens) (UniProt P63096); test: qHTS Assay for Inhibitors of RGS12 GoLoco Motif Activity (Green Fluorophore) (AID 879);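 note: negative values mean loss of peptide binding seen as reduced polarization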
In short: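 A drop in FITC polarization marked displacement of the FITC-tagged RGS12 GoLoco peptide (10 nM) from Gαi1 (50 nM). Compounds were incubated 10 min at room temperature in Tris pH 7.5 buffer containing 150 mM NaCl, 0.1 mM GDP and 0.05% NP40; unlabeled peptide titration served as control.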

[10] = molecular target: Cytochrome P450 3A4 (Homo sapiens) (UniProt P08684); test: qHTS Assay for Inhibitors and Substrates of Cytochrome P450 3A4 (AID 884); note: nearly all actives have a fitted effect of over 50% in size; note: potency is the fitted concentration of half-maximal effect
In short: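 Luminescent readout of luciferin produced by CYP3A4 (20 nM) dealkylation of Luciferin-PPXE, 25 uM (its KM). NADPH-driven reaction ran 60 min at RT after 10 min compound preincubation; data scaled to 57 uM ketoconazole as 100% inhibition.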

[11] = molecular target: Cytochrome P450 2D6 (Homo sapiens) (UniProt P10635); test: qHTS Assay for Inhibitors and Substrates of Cytochrome P450 2D6 (AID 891); note: nearly all actives have a fitted effect of over 60% in size; note: potency is the fitted concentration of half-maximal effect
In short: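 Luminescent read-out of luciferin formed by 5 nM human CYP2D6 demethylating 30 uM Luciferin-ME EGE (Km level) over 60 min at room temperature after NADPH regeneration addition. Data normalized to full inhibition by 1.43 uM quinidine.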

[12] = molecular target: Cytochrome P450 2C19 (Homo sapiens) (UniProt P33261); test: qHTS Assay for Inhibitors and Substrates of Cytochrome P450 2C19 (AID 899); note: nearly all actives have a fitted effect of over 60% in size; note: potency is the fitted concentration of half-maximal effect
In short: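 NADPH-dependent conversion of Luciferin-H EGE (10uM, at KM) by 5nM enzyme in 50mM KPO4, 60 min at 37C following 10 min compound preincubation. Stopped with luciferin detection buffer; luminescence read after 20 min.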

[13] = molecular target: Pyruvate kinase (Leishmania mexicana) (UniProt Q27686); test: qHTS Validation Assay for Inhibitors of Leishmania Mexicana Pyruvate Kinase (AID 945)
In short: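 LmPYK E451W 0.2 nM; 0.5 mM PEP, 0.1 mM ADP, 7 mM MgCl2, 50 mM KCl, imidazole pH 7.2, 0.01% Tween 20, 0.05% BSA; 1 h RT; PKLight luminescence; DMSO-normalized.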

[14] = molecular target: Alpha-galactosidase (Coffea arabica) (UniProt Q42656); test: Counterscreen for Glucocerebrosidase Inhibitors: qHTS Assay for Coffee Bean alpha-Galactosidase at pH 4.5 (AID 957); note: series mostly up to about 77 µM
In short: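 Fluorogenic read-out: 4-methylumbelliferone at Ex 365/Em 440 nm after NaOH/glycine stop (pH 10). Enzyme 2 nM, 4-MU-alpha-galactoside 80 uM, citrate buffer pH 4.5, 20 min RT; normalized to no-enzyme and enzyme controls.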

[15] = molecular target: Alpha-galactosidase A (Homo sapiens) (UniProt P06280); test: Counterscreen for Glucocerebrosidase Inhibitors: qHTS Assay for Human alpha-Galactosidase at pH 4.5 (AID 992)
In short: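 Steps: enzyme (2 nM final), then compound across 0.7 nM to 77 uM, then 80 uM fluorogenic galactopyranoside substrate; incubate 20 min at room temperature; quench at pH 10; measure fluorescence at 365/440 nm.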

[16] = qHTS for ATAD5 Antagonist screened against the NCATS CANVASS Library (AID 1347370);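 note: HEK293T cells carrying an ATAD5 luciferase reporter co-treated with 10 µM 5-fluorouridine; series mostly up to about 46 µM; nearly all actives have a fitted effect of over 65% in size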
In short: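 HEK293T-ATAD5 luc reporter, 2000 cells/well; 5hr attach; cpd + 10 uM 5-FUrd; 16hr 37C, 5% CO2. Readouts: CellTiter-Fluor fluorescence (1hr), then Amplite luciferase luminescence (30min RT).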

[17] = qHTS for Inflammasome Signaling Inhibitors: IL-1-beta AlphaLISA screen against the NCATS CANVASS Library (AID 1347379);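 note: human THP-1 cells primed with LPS then triggered with ATP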;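 for Potency: secreted IL-1B measured as AlphaLISA emission at 615 nm; potency is the fitted concentration of half-maximal effect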
In short: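 THP-1, 1 hr compound pre-incubation, then LPS 250 ng/mL + ATP 1.25 mM (final); 16 hr total with compound; IL-1B AlphaLISA, ex 680/em 615 nm; 11-point qHTS, up to 57.5 uM final.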

[18] = qHTS for inhibitors of ER calcium dysfunction: SERCaMP assay screened against the NCATS CANVASS Library (AID 1347393); note: nearly all actives have a fitted effect of over 40% in size; note: potency is the fitted concentration of half-maximal effect
In short: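 qHTS in SH-SY5Y reporter cells: 16 h compound pretreatment, 4 h thapsigargin, then secreted Gaussia luciferase measured by luminescence.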

[19] = qHTS for inhibitors of Rabies Virus screened against the NCATS CANVASS Library (AID 1347402; calls by dose curve; note: series mostly up to about 46 µM)
[20] = qHTS for Antimalaria activity screened against the NCATS CANVASS Library (AID 1347380); note: nearly all actives have a fitted effect of over 40% in size; note: potency is the fitted concentration of half-maximal effect
In short: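 SYBR Green fluorescence (ex 485, em 535 nm) read after saponin/Triton lysis and 18 h further incubation; Dd2 asexual blood-stage parasites, 72 h compound exposure, 11-pt concentration series, 2.5% hematocrit, 0.3% parasitemia.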

Measured: Potency

Chain of Pyruvate kinase (Leishmania mexicana) (Q27686 2-499 E452W): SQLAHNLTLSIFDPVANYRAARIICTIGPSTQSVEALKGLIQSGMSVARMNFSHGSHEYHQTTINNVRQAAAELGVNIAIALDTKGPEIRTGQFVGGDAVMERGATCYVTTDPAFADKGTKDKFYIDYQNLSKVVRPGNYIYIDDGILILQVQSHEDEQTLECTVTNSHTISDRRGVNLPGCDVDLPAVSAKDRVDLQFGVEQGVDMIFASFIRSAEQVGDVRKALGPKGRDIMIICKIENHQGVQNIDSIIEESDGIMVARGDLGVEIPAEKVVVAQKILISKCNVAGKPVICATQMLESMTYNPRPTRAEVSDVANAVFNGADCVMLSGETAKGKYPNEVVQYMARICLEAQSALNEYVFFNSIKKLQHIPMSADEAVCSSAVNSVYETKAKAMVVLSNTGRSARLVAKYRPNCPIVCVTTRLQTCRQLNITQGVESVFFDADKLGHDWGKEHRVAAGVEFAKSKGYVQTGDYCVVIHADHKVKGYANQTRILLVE
Chain of Cytochrome P450 2D6 (Homo sapiens) (P10635 whole entry, looked up): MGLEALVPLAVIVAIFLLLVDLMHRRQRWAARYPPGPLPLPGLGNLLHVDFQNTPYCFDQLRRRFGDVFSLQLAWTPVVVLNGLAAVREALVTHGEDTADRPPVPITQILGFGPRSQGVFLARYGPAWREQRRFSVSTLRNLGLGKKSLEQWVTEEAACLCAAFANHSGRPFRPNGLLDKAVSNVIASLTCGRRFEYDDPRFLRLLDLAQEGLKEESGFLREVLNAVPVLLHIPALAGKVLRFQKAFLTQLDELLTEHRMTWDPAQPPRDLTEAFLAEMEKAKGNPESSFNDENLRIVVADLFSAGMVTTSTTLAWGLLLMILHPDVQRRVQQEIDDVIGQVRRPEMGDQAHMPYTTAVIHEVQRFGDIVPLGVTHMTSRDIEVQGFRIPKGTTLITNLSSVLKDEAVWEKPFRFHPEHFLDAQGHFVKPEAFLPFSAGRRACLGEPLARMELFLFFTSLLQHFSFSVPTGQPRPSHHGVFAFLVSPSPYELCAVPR
Chain of Cytochrome P450 3A4 (Homo sapiens) (P08684 whole entry, looked up): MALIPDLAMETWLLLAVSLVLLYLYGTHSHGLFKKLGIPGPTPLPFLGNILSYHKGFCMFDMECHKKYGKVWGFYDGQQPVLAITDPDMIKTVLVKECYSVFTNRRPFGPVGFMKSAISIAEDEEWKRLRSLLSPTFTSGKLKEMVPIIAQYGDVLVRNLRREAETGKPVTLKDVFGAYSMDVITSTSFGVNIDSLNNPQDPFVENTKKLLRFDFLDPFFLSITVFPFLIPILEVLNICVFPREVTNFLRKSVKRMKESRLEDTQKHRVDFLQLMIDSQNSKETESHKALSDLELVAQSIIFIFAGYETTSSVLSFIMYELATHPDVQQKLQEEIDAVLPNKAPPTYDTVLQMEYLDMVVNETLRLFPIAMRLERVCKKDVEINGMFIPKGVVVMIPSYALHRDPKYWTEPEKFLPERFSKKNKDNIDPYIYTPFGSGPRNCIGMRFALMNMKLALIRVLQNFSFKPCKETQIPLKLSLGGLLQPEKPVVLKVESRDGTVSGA
Chain of Cytochrome P450 2C19 (Homo sapiens) (P33261 whole entry, looked up): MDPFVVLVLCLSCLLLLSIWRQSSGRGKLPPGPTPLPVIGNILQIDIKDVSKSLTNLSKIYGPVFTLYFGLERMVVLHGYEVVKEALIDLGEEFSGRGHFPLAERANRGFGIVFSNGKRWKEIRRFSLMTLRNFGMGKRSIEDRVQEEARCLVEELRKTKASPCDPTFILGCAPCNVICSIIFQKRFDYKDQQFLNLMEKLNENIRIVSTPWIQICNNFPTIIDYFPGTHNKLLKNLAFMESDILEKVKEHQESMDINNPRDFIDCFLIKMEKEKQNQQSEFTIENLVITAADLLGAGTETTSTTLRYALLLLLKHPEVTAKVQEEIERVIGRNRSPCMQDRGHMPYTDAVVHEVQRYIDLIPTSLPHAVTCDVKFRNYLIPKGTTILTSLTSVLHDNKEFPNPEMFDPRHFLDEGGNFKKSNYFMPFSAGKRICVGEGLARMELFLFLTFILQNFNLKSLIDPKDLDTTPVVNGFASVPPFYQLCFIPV
Chain of Alpha-galactosidase A (Homo sapiens) (P06280 whole entry, looked up): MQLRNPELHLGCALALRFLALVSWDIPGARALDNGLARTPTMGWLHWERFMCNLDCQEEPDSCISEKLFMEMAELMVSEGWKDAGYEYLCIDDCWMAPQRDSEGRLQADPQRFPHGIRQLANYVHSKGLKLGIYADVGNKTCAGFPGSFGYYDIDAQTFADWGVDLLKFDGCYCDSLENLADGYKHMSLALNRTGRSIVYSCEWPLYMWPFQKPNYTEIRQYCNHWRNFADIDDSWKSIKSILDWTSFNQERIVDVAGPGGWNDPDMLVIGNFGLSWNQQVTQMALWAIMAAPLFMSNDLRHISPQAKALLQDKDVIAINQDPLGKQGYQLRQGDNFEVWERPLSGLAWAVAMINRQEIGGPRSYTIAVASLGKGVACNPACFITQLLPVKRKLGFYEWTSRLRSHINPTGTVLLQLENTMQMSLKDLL
Chain of Alpha-galactosidase (Coffea arabica) (Q42656 whole entry, looked up): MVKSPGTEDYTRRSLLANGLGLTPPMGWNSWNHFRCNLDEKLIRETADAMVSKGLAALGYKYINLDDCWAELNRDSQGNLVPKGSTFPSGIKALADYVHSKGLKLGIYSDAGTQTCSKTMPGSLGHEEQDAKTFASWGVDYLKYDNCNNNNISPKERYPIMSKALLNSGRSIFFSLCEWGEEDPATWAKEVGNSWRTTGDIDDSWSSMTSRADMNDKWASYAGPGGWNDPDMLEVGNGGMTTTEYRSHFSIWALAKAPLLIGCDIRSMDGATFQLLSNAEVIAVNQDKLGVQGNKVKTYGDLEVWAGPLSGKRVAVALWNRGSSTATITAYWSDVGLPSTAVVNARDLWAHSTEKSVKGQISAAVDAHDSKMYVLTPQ
Chain of Guanine nucleotide-binding protein G(i) subunit alpha-1 (Homo sapiens) (P63096 whole entry, looked up): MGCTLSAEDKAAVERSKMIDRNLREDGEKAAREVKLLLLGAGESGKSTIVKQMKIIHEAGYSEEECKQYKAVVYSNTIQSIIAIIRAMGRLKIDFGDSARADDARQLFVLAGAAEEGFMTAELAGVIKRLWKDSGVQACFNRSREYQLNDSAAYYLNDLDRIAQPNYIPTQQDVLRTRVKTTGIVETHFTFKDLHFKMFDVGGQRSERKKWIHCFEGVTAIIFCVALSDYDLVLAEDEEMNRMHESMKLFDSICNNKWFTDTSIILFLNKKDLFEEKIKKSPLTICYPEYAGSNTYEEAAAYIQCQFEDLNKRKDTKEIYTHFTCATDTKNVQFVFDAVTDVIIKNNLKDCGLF

CCCCC[C@@H]1OC(=O)[C@@H](C)N(C)C(=O)[C@H](CCCCC)OC(=O)C(C)N(C)C(=O)[C@H](CCCCC)OC(=O)[C@@H](C)N(C)C(=O)[C@H](CCCCC)OC(=O)C(C)N(C)C1=O (some centres not stated)
active: [1] 4.18 µM | [2] 16.6 µM | [3] 18.7 µM | [4] 11.8 µM | [8] 11.7 µM
inactive: [5] | [6] | [7]

O=C(Cc1ccc(Cl)c(Cl)c1)N1CCCC[C@H]1CN1CCCC1
inactive: [9] | [13] | [14] | [15]
active: [10] 7.94 µM | [11] 7.94 µM and 2.51 µM | [12] 6.31 µM

O=C(CCCN1CCC2(CC1)C(=O)N(Cc1cccc(F)c1)CN2c1ccccc1)c1ccc(F)cc1
active: [11] 3.16 µM

C[C@H](N)Cc1c[nH]c2ccc(OCc3cccs3)cc12
active: [11] 0.794 µM
inactive: [9] | [13] | [14] | [15]

COC(=O)C1=C2Nc3ccccc3[C@@]23CCN2CC(C(C)=O)C1C[C@H]23 (some centres not stated)
active: [18] 17.2 µM
not listed: [9] | [10] | [11] | [12] | [13] | [14] | [15] | [20]
inactive: all other assays above

COc1ccc(C23Oc4cc(OC)cc(OC)c4[C@](O)([C@H](c4ccccc4)C2C(=O)NCCCCNC(=O)c2ccccc2)[C@@H]3O)cc1 (some centres not stated)
inactive: [1] | [2] | [3] | [16] | [4] | [5] | [17] | [20] | [6] | [8] | [19]

CCC[C@H]1CC[C@H]2[C@H](C)CCC[C@H]2N1
not listed: [9] | [10] | [11] | [12] | [13] | [14] | [15]
inactive: all other assays above

CC[N@@+]1([O-])C[C@]2(C)CC[C@@H](O)[C@@]34C5C[C@H]6CC[C@@]5(C(C[C@H]23)C41)[C@H](O)[C@@]6(O)CO (some centres not stated)
not listed: [9] | [10] | [11] | [12] | [13] | [14] | [15]
inactive: all other assays above

CC1=CC2CC[C@@H]3[C@@H](C)C[C@H](C)[C@@H](C1)N23 (some centres not stated)
inactive: [1] | [2] | [3] | [16] | [4] | [17] | [6] | [7] | [18] | [8] | [19]

CC(C)C[C@H]1C(=O)N2CCCC2[C@]2(O)O[C@](NC(=O)[C@@H]3C=C4c5cccc6[nH]cc(c56)CC4N(C)C3)(C(C)C)C(=O)N12 (some centres not stated)
active: [10] 1 µM

O=C1Nc2ccccc2C2(CCN(CCc3ccc(C(F)(F)F)cc3)CC2)O1
inactive: [10]

CCCCCCC[n+]1ccc(-c2cc[n+](CCCCCCC)cc2)cc1
active: [11] 7.94 µM

CNCCc1c[nH]c2ccccc12
not listed: [2] | [9] | [10] | [11] | [12] | [13] | [14] | [15]
inactive: all other assays above

CC[C@@H]1CN2CC[C@@]3(O)C(=Nc4cccc(OC)c43)[C@@H]2C[C@@H]1/C(=C\OC)C(=O)OC
inactive: [3] | [16] | [4] | [5] | [17] | [6] | [7] | [8] | [19]
active: [20] 14.9 µM

CCN1C[C@]2(C)CC[C@H](O)[C@]34C1C(C[C@H]23)[C@@]12CC[C@H](CC14)[C@](O)(COC(=O)c1ccc(OC)c(OC)c1)[C@H]2O (some centres not stated)
active: [18] 10.8 µM
inactive: [16] | [4] | [5] | [17] | [20] | [6] | [7] | [8] | [19]

c1ccc2c3c([nH]c2c1)CNCC3
inactive: [1] | [3] | [16] | [17] | [20] | [6] | [7] | [8] | [19]

C[C@@H]1CC[C@@H](c2ccoc2)N2C[C@@]3(CC[C@@H]12)CS[C@@]1(CC[C@H]2[C@H](C)CC[C@@H](c4ccoc4)N2[C@@H]1O)C3
active: [1] 7.43 µM | [2] 6.62 µM | [3] 7.43 µM | [17] 8.63 µM | [20] 1.88 µM
inactive: [5]

CP(=O)(O)CCCN
inactive: [9] | [13] | [14] | [15]

COc1ccc2[nH]cc(CCN(C)C)c2c1
inactive: [9] | [13] | [14] | [15]

CCCC[C@@H]1CC[C@H]2CCCC(CCC)N12 (some centres not stated)
inactive: [1] | [2] | [3] | [16] | [4] | [5] | [17] | [6] | [7] | [8] | [19]

CC1=CC(=O)C2=C(C)C[C@H](O)[C@@H]3[C@H](OC(=O)[C@@H]3C)[C@@H]12
active: [7] 13.2 µM | [18] 34.3 µM
inactive: [1] | [2] | [3] | [16] | [5] | [6] | [8] | [19]

CN1C(=O)CCS(=O)(=O)[C@H]1c1ccc(Cl)cc1
inactive: [9] | [10] | [11] | [12] | [13] | [14] | [15]

O=C1C2CCN(CC2)C1(CO)CO
active: [12] 0.631 µM

CN1CCN(c2ccc3ccccc3n2)CC1
inactive: [9] | [13] | [14] | [15]
